In PubChem BioAssay (Tox21) one finds Potency data, which are given here for eight molecules.

SMILES strings stand for the structures. Several values for one entry are separate records, joined by “and”; a condition that tells them apart may be missing. Identical values can stand only once. Records with an inconclusive call do not appear. Some compounds were tested as several samples or in several runs, with calls that do not always agree. Activity calls are given as the source filed them. Unless noted, calls come from the whole dose curve.

Test [1] can be described thus: Nuclear factor erythroid 2-related factor 2/antioxidant responsive element (Nrf2/ARE) small molecule agonists: qHTS cell viability counter screen in human keratinocytes (AID 1919968; active = well fitted curve in the direction sought with a large enough effect in the repeat runs; an effect the other way counts as inactive or inconclusive; note: nearly all actives have a fitted effect of over 55% in size; note: potency is the fitted concentration of half-maximal effect). An outline of the steps:
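KeratinoSens cells (HaCaT keratinocytes stably carrying an ARE-luciferase reporter) were seeded at 1,500 cells/well and rested 5 h at 37 C/5% CO2. They were then exposed to compounds in DMSO for 23 h. Viability was read by CellTiter-Fluor fluorescence after 1 h.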
Background: Quantitative high-throughput screening tests each substance at several concentrations.

Test [2] is described as follows: Nuclear factor erythroid 2-related factor 2/antioxidant responsive element (Nrf2/ARE) small molecule agonists: luciferase reporter gene qHTS assay in human keratinocytes (AID 1919969). Note: nearly all actives have a fitted effect of over 35% in size. Background: Reporter assays use an easily measured gene product as a stand-in for the process of interest.
For test [3], the target named is KiSS-1 receptor (Homo sapiens) (UniProt Q969F8). Nature of the test: Human kisspeptin (KISS1R) small molecule agonists, calcium flux assay in KISS1R-HEK293 cells (AID 1920064; active = well fitted curve in the direction sought with a large enough effect in the repeat runs; an effect the other way counts as inactive or inconclusive). The procedure, abridged:
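HEK293 cells stably expressing human KISS1R were plated 18 h at 37 °C, loaded with calcium dye for 1 h at 37 °C, then given compound by pin tool. Fluorescence (Ex/Em 480/540) was read kinetically for 3 min.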
(In general: Calcium flux is commonly read through the fluorescence of an indicator in the cells.)

Test [4] is described as follows: G protein-coupled receptor (GPCR) small molecule agonists, calcium flux assay: HEK293 wild type cell line counter screen (AID 1920065). The procedure, abridged:
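Cells were plated and cultured 18 h at 37 C/5% CO2, then loaded with calcium dye for 1 h at 37 C. Compounds in DMSO were pin-transferred in agonist mode, and fluorescence (Ex/Em 480/540) was read kinetically for 3 min at 1 s intervals.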

Test [5] in a line: p53 small molecule agonists, cell-based qHTS assay with rat liver microsomes (AID 1963578). The procedure, abridged:
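p53RE-bla cells, 4,000/well, pre-incubated 5 h, then given compounds plus rat liver microsomes (0.5 mg/mL final) and NADPH (0.5 mg/mL final). Incubation 16 h at 37 C; beta-lactamase reporter read by LiveBLAzer fluorescence after 2 h at room temperature.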

The nature of test [6]: p53 small molecule agonists, cell-based qHTS assay with human liver microsomes: qHTS cell viability counter screen (AID 1963579). Note: nearly all actives have a fitted effect of over 45% in size. An outline of the steps:
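p53RE-bla cells, 4,000/well, dosed 5 hours after plating, with human liver microsomes (0.5 mg/mL final) plus NADPH (0.5 mg/mL final), 16 hours at 37 C. Viability read as CellTiter-Glo luminescence after 30 min at room temperature.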

Test [7] in a line: p53 small molecule agonists, cell-based qHTS assay with rat liver microsomes: qHTS cell viability counter screen (AID 1963580). Note: nearly all actives have a fitted effect of over 45% in size. Note: potency is the fitted concentration of half-maximal effect. The procedure, abridged: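 p53RE-bla HCT-116 cells were exposed 16 h at 37 C to compounds with rat liver microsomes (0.5 mg/mL) and NADPH (0.5 mg/mL). Viability was measured in the same wells as ATP content by CellTiter-Glo luminescence.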
Test [8] can be described thus: p53 small molecule agonists, cell-based qHTS assay: qHTS cell viability counter screen (AID 1963581). Note: nearly all actives have a fitted effect of over 45% in size. The procedure, abridged:
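p53RE-bla HCT-116 cells were exposed to compounds for 16 h at 37 C; after the beta-lactamase FRET read in the same wells, CellTiter-Glo was added and luminescence (intracellular ATP) read after 30 min at room temperature.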

The nature of test [9]: p53 small molecule agonists, cell-based qHTS assay (AID 1963582; active = well fitted activation curve with a large enough effect in the signal ratio in the repeat runs, not every such curve was filed as active; the % refers to the signal ratio; note: potency is the fitted concentration of half-maximal effect). The procedure, abridged:
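p53RE-bla beta-lactamase reporter cells rested 5 h at 37 C/5% CO2, then received compounds in DMSO by pin transfer and were incubated 16 h at 37 C. LiveBLAzer B/G FRET substrate was loaded for 2 h at room temperature before fluorescence reading.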

Test [10] in a line: cAMP Responsive Elements (CRE) small molecule agonists, cell-based qHTS assay (AID 1963590). An outline of the steps: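 CRE-bla HEK 293T cells in DMEM with 10% dialyzed FBS, NEAA, pyruvate and 25 mM HEPES were plated 18 h at 37 C/5% CO2, then exposed to compounds in DMSO for 3 h before LiveBLAzer B/G FRET substrate addition.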
A short description of test [11]: cAMP Responsive Elements (CRE) small molecule antagonists, cell-based qHTS assay (AID 1963591; active = well fitted inhibition curve with a large enough effect in the signal ratio in the repeat runs, not every such curve was filed as active; the % refers to the signal ratio). An outline of the steps: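 CRE-bla HEK293T cells were plated 18 h at 37 °C/5% CO2, pinned with compound in DMSO, then stimulated with NKH477 at 0.25 uM final for 3 h. LiveBLAzer B/G FRET substrate was added and plates incubated 2 h at room temperature.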
The target in test [12] is Beta-2 adrenergic receptor (Homo sapiens) (UniProt P07550). Kind of test: Adrenergic beta2 receptor (ADRB2) small molecule antagonists, cell-based qHTS assay (AID 1963592). Note: series mostly up to about 92 µM; nearly all actives have a fitted effect of over 50% in size. The procedure, abridged:
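Cells (CHO, stable ADRB2 overexpression) incubated 18-20hr at 37C; compounds added from DMSO; agonist mix (1nM isoproterenol, 100uM IBMX, 25uM Ro-20-1724) added; 0.5hr RT; d2-cAMP and anti-cAMP-cryptate added; 1hr RT; 665/615 nm read.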

For test [13] the target is unchanged. Kind of test: Adrenergic beta2 receptor (ADRB2) small molecule agonists, cell-based qHTS assay (AID 1963593).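 Note: CHO cells stably overexpressing human ADRB2.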 An outline of the steps:
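CHO cells stably over-expressing ADRB2 were plated overnight at 37C, then dosed with compounds plus a stimulation mix containing 100uM IBMX and 25uM Ro-20-1724 for 0.5hr at room temperature. cAMP was measured by HTRF competition, 1hr.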

Test [14] has as its target D(2) dopamine receptor (Homo sapiens) (UniProt P14416). Kind of test: Dopamine D2 receptor (DRD2) small molecule agonists, cell-based qHTS assay (AID 1963594). Note: nearly all actives have a fitted effect of over 35% in size. An outline of the steps: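 HEK293 cells stably expressing human DRD2, pre-treated with PDE inhibitor Ro20-1724 (0.1 mM final) and compound 10 min at room temperature, then stimulated with NKH477 (200nM […]) for 30 min. cAMP read by HTRF (665/620 nm).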

Test [15] in a line: p53 small molecule agonists, cell-based qHTS assay with human liver microsomes (AID 1963577). The procedure, abridged:
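p53RE-bla cells, 4,000/well, compound added after 5 h, with human liver microsomes 0.5 mg/mL and NADPH 0.5 mg/mL final; 16 h at 37 C, then LiveBLAzer 2 h RT, fluorescence.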

Test [16] has as its target 5-hydroxytryptamine receptor 2A (Homo sapiens) (UniProt P28223). Kind of test: 5-hydroxytryptamine receptor 2A (HTR2A) small molecule antagonists, cell-based qHTS assay (AID 1963586). Note: nearly all actives have a fitted effect of over 45% in size. The procedure, abridged:
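Antagonist-mode intracellular calcium assay: DOI (4 nM) added after 5 min compound pre-incubation at room temperature to dye-loaded HTR2A-CHO cells. Fluorescence followed for 3 min, sampled every second.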

Test [17] shares this target. Kind of test: 5-hydroxytryptamine receptor 2A (HTR2A) small molecule agonists, cell-based qHTS assay (AID 1963587). Note: nearly all actives have a fitted effect of over 30% in size. The procedure, abridged: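 CHO cells stably expressing human HTR2A, plated 18 h, loaded with calcium dye 1 h at 37 C. Agonist mode: compounds added and intracellular calcium fluorescence recorded kinetically for 2 min at 1 sec intervals.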
Test [18] concerns the target Muscarinic acetylcholine receptor M1 (Homo sapiens) (UniProt P11229). Nature of the test: Cholinergic receptor muscarinic 1 (CHRM1) small molecule antagonists, cell-based qHTS assay (AID 1963588). Note: nearly all actives have a fitted effect of over 40% in size. Note: potency is the fitted concentration of half-maximal effect. The procedure, abridged: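 CHRM1-CHO calcium-flux assay, antagonist mode. Cells were seeded 18 h, dye-loaded 1 h at 37 C and given compound for 5 min at RT, then acetylcholine was added at 50nM. FDSS fluorescence was read 3 min; 15 concentrations, three runs.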

Test [19] has the same target. Kind of test: Cholinergic receptor muscarinic 1 (CHRM1) small molecule agonists, cell-based qHTS assay (AID 1963589). Note: nearly all actives have a fitted effect of over 35% in size. The procedure, abridged: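 CHO cells stably expressing human CHRM1, seeded 18 h at 37 C/5% CO2, dye-loaded 1 h at 37 C, then given compound in agonist mode; intracellular calcium fluorescence read kinetically at 1 s intervals. Fifteen concentrations, three independent runs.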

The target in test [20] is D(2) dopamine receptor (Homo sapiens) (UniProt P14416). Kind of test: Dopamine D2 receptor (DRD2) small molecule antagonists, cell-based qHTS assay (AID 1963595; active = well fitted inhibition curve with a large enough effect in the signal ratio in the repeat runs, with a control signal flat; the % refers to the signal ratio). An outline of the steps:
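Human DRD2 antagonist qHTS measuring cAMP by HTRF. The cells are exposed to compound for 10 min, then to NKH477 (200 nM) and quinpirole (12 nM) for 30 min at RT, with Ro20-1724 (0.1 mM) present throughout.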

Muscarinic acetylcholine receptor M1 (Homo sapiens), sequence (P11229 whole entry, looked up): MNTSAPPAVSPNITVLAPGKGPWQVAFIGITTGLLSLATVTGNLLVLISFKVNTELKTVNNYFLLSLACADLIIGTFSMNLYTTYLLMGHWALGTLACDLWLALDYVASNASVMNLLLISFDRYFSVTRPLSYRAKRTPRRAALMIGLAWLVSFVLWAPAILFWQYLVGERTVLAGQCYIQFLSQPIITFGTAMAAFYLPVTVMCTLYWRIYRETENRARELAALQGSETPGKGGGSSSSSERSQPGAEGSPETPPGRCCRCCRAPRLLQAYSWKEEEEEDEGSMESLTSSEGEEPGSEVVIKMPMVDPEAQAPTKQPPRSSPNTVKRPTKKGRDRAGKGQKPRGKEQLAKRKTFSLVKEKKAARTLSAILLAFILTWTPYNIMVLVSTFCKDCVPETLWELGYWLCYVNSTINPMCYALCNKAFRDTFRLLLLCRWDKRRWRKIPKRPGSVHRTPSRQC
Beta-2 adrenergic receptor (Homo sapiens), sequence (P07550 whole entry, looked up): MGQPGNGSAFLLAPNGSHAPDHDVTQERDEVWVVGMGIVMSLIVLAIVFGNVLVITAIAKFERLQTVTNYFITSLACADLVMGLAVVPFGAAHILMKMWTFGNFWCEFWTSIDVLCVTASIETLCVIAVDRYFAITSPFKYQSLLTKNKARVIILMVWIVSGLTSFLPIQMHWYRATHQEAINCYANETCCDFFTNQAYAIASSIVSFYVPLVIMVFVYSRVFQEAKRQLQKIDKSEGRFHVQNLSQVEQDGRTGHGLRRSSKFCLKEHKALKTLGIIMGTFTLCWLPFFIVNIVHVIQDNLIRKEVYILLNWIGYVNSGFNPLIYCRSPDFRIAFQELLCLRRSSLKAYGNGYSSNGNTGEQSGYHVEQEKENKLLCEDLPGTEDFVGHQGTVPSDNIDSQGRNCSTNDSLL
KiSS-1 receptor (Homo sapiens), sequence (Q969F8 whole entry, looked up): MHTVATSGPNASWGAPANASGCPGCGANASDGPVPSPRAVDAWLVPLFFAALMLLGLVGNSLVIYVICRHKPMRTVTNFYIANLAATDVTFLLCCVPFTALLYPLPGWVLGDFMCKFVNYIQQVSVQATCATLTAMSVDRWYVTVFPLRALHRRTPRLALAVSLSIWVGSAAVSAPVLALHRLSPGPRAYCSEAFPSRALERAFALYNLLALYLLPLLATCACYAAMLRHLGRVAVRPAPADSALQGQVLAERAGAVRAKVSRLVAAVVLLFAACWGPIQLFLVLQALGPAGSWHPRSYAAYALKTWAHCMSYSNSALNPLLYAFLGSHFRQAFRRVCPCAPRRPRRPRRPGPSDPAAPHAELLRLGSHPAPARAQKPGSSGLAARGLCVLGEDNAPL
D(2) dopamine receptor (Homo sapiens), sequence (P14416 whole entry, looked up): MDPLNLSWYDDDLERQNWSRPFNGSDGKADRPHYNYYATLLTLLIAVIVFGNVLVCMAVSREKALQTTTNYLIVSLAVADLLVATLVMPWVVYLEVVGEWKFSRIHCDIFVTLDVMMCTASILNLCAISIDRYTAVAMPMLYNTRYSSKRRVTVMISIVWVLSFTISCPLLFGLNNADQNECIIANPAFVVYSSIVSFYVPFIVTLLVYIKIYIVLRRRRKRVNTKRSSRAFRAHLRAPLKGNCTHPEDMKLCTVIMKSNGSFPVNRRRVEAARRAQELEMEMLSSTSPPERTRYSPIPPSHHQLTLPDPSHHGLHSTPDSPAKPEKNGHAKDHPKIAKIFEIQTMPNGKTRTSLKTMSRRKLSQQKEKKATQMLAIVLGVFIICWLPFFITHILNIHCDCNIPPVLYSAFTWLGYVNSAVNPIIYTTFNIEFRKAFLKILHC
5-hydroxytryptamine receptor 2A (Homo sapiens), sequence (P28223 whole entry, looked up): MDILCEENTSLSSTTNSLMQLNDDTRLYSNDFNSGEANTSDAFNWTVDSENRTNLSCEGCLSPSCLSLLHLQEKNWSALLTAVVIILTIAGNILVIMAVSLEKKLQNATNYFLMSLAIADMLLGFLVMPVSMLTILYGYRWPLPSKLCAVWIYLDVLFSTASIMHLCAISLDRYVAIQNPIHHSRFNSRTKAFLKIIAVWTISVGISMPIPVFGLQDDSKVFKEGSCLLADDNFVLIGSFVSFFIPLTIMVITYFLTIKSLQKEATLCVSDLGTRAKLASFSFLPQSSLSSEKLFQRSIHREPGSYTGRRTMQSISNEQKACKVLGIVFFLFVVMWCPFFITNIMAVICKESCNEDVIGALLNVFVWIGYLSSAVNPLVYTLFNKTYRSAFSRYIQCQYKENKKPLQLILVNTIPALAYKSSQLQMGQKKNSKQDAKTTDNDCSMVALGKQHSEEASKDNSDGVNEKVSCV

For `CC1=NN(c2ccccc2)C(=O)C1`, the Potency result in test [1], in test [2], in test [3], in test [4], in test [5] and in test [6] was “inactive” in each case. Moreover, the Potency result in test [7], in [8], in test [9], in [10], in [11] and in [12] was “inactive” throughout. In addition, the Potency entry in test [13] and in test [14] was “inactive” in each case.
Take `CCOC(=O)C(C#N)=C(c1ccccc1)c1ccccc1`: the Potency result in [1], in [2], in [3], in test [4], in test [15] and in test [5] was “inactive” throughout. The Potency result in [6], in [7], in test [8], in [9], in test [16] and in test [17] was “inactive” in each case. Besides, the Potency result in [18], in test [19], in test [10], in test [12], in [13] and in test [14] was “inactive” throughout. For the same molecule, in [20], the Potency entry was “inactive”.
Turning to `CC(C)(C)c1cccc(C(C)(C)C)c1O`, the Potency entry in test [1], in [2], in [3], in test [4], in [15] and in [5] was “inactive” throughout. The Potency result in test [6], in [7], in test [8], in [9], in [16] and in [17] was “inactive” throughout. Further, the Potency entry in test [19], in [12], in test [14] and in [20] was “inactive” throughout. In addition, the Potency in test [18] is 231 nM (active) and inactive.
For the molecule `COc1ccc2[nH]cc(CCNC(C)=O)c2c1`, the Potency entry in [1], in test [2], in test [3], in test [4], in test [15] and in [5] was “inactive” each time. The Potency result in test [7], in test [8], in [9], in test [10], in test [11] and in test [12] was “inactive” each time. The Potency entry in [13], in [14] and in [20] was “inactive” throughout.
Consider `O=c1[nH]cc(F)c(=O)[nH]1`, for which the Potency in [1] is 5.65 µM (active) and inactive; in test [7], 47.5 µM (active) and inactive; in [9], 2.63 µM (active) and 7.93 µM (active). Also, the Potency result in test [2], in test [3], in test [4], in test [15], in test [5] and in test [6] was “inactive” each time. The Potency entry in test [8], in test [10], in [11], in test [12], in test [14] and in [20] was “inactive” each time.
Take `CCCc1cc(=O)[nH]c(=S)[nH]1`: the Potency entry in test [1], in test [2], in test [3], in test [4], in [15] and in [5] was “inactive” each time. For the same molecule, the Potency entry in test [6], in test [7], in test [8], in test [9], in [10] and in test [11] was “inactive” throughout. Moreover, the Potency result in test [13], in test [14] and in [20] was “inactive” in each case.
In the case of `Oc1cccc(O)c1`, the Potency result in [1], in test [2], in test [3], in test [4], in [5] and in [6] was “inactive” in each case. For the same molecule, the Potency result in test [7], in test [8], in test [9], in test [16], in test [17] and in test [18] was “inactive” in each case. The Potency entry in test [19], in test [10], in test [11], in [12], in [14] and in test [20] was “inactive” throughout.
On to `O=c1[nH]nnc2ccccc12`, for which the Potency entry in [1], in test [2], in test [3], in test [4], in test [15] and in test [6] was “inactive” throughout. Also, the Potency result in [7], in [8], in test [9], in test [17], in test [18] and in [19] was “inactive” throughout. Further, the Potency result in test [10], in test [11], in test [12], in [14] and in test [20] was “inactive” each time.
